The record followed here is the supplement of paper PMC11219838.

SMILES strings stand for the structures. A number with no mark means an inactive call.

The subject of the assay is Caenorhabditis elegans L1 (N2). The assay is described as follows: survival and reproduction score of C. elegans L1 (0: 0-10 living worms, 1: 11-20, 2: 21-50, 3: >50, 4: overgrown) (score 0-4); higher = more worms, less nematicidal, active = 1 or less; extreme values may be limits of the assay. Particulars: 60 µM; 6 days; temperature: 20 °C. In short, it runs like this:
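In liquid NGM with E. coli HB101, approximately 20 synchronized C. elegans N2 L1s per 96-well well were exposed to compound at 60 µM final (0.6% v/v DMSO) for 6 days at 20 °C with shaking at 200 rpm in sealed plates. Survival and reproduction were judged under a dissection microscope as an ordinal rating of living worms per well. Ratings went from 0 (0–10 worms) to 4 (overgrown, starved) and were averaged over two biological replicates.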

In the case of `Cc1ccccc1-c1noc(-c2cccc(Br)c2)n1`, the “survival and reproduction score” value was 4. In the case of `CCc1cccc(C)c1NC(=O)CSc1nnc(-c2ccccc2)o1` it was 4. As to `Clc1ccc(-c2nnc(SCc3ccccc3)o2)cc1`, the “survival and reproduction score” value is 4. Take `COc1ccc(-c2nnc(SCC(=O)Nc3ccccc3C(C)C)o2)cc1`: the “survival and reproduction score” value was 4. In the case of `CCc1ccc(OCc2nc(-c3ccc(C)cc3)no2)cc1` it was 2; in that of `Brc1cccc(-c2nnc(SCc3ccccc3)o2)c1`, 4. In the case of `COC(=O)c1ccc(CSc2nnc(-c3cccnc3)o2)cc1` it was 4; in that of `COc1ccc(-c2noc(-c3ccc(Cl)cc3Cl)n2)cc1`, 4.

Consider `O=C(CSc1nnc(-c2ccco2)o1)Nc1cc(Cl)ccc1Cl`, for which the “survival and reproduction score” value was 4. Turning to `Fc1cccc(-c2nc(-c3ccccc3)no2)c1`, the “survival and reproduction score” value is 0 (active). With `O=C(Nc1ccc(-c2noc(-c3ccc(Cl)cc3)n2)cc1)c1ccco1` the figure was 0 (active). In the case of `Cc1ccc(C(=O)CSc2nnc(-c3ccccc3)o2)cc1` it was 4. `COc1ccc(C)cc1NC(=O)CSc1nnc(-c2ccc(Br)cc2)o1`: the “survival and reproduction score” value is 4. With `Cc1cccc(-c2noc(-c3cccc(Br)c3)n2)c1`, the “survival and reproduction score” value is 4. In the case of `Cc1cc(OCc2nc(-c3ccccn3)no2)ccc1Cl`, the “survival and reproduction score” value is 4.

In the case of `CC(=O)Nc1ccc(-c2nnc(SCc3ccccc3)o2)cc1`, the “survival and reproduction score” value is 4. Regarding `Cc1cnc(NC(=O)CSc2nnc(-c3cccc(Cl)c3)o2)s1`, the “survival and reproduction score” value was 4.

Regarding `Cc1ccc(-c2nc(-c3ccccc3Cl)no2)c(Cl)c1`, the “survival and reproduction score” value was 4. With `CCOC(=O)c1ccc(OCc2nc(-c3cccs3)no2)cc1` the figure was 4; with `Clc1cccc(-c2nc(-c3ccccc3Cl)no2)c1`, 4; with `CCOc1ccc(-c2nc(-c3ccc(C)cc3)no2)cc1`, 0 (active).

As to `COc1ccccc1-c1noc(-c2ccccc2F)n1`, the “survival and reproduction score” value was 4. In the case of `COc1ccccc1-c1nnc(SCc2ccccc2C)o1` it was 4.

As for `c1cncc(-c2noc(COc3cccc4ccccc34)n2)c1`, the “survival and reproduction score” value is 4. With `COc1ccc(CCC(=O)Nc2ccc(-c3noc(-c4ccc(F)cc4)n3)cc2)cc1` the figure was 4; with `Cc1ccc(OCc2nc(-c3ccccc3)no2)c(Br)c1`, 4; with `Cc1cc(C)cc(NC(=O)CSc2nnc(-c3ccccc3)o2)c1`, 4. With `COc1cccc(-c2noc(-c3ccc(C)cc3)n2)c1` the figure was 0 (active).

Take `COc1ccccc1-c1noc(-c2ccccc2C)n1`: the “survival and reproduction score” value was 4.

Regarding `CCCc1ccc(-c2ccc(-c3nc(-c4ccccn4)no3)cc2)cc1`, the “survival and reproduction score” value was 4. In the case of `CCOC(=O)c1ccc(NC(=O)c2ccccc2-c2nc(-c3cccc(C)c3)no2)cc1` it was 4; in that of `Cc1cc(C)c(CSc2nnc(-c3ccccc3)o2)c(C)c1`, 4. In the case of `COc1ccccc1OCc1nc(-c2ccc(Cl)cc2)no1` it was 4.

With `COc1cccc(-c2noc(-c3ccccc3C)n2)c1`, the “survival and reproduction score” value is 0.5 (active). In the case of `CCOc1nc(-c2ccccc2)ccc1-c1noc(-c2cccc(C)c2)n1` it was 4; in that of `Cc1ccc(-c2nnc(SCC(=O)NCCc3ccccc3)o2)cc1`, 4; in that of `COc1nc(-c2ccccc2)ccc1-c1noc(C(C)C)n1`, 4.

With `COc1ccc(-c2nnc(SCC(=O)Nc3ccc(Br)c(C)c3)o2)cc1`, the “survival and reproduction score” value is 4. In the case of `Fc1ccc(-c2noc(-c3ccc(Cl)cc3)n2)cc1` it was 1 (active); in that of `FC(F)(F)c1cccc(-c2noc(-c3ccccc3Cl)n2)c1`, 3; in that of `O=C(CSc1nnc(-c2ccco2)o1)NC1CCCCC1`, 4. In the case of `N#Cc1ccccc1NC(=O)CSc1nnc(-c2ccccc2)o1` it was 4; in that of `Cc1ccccc1OCc1nc(-c2ccc(Cl)cc2)no1`, 4; in that of `c1ccc2cc(-c3nc(-c4ccncc4)no3)ccc2c1`, 0 (active). In the case of `O=C(c1ccccc1-c1nc(-c2ccccc2Cl)no1)N1CCCCC1` it was 4; in that of `Cc1cc(C)cc(OCc2nc(-c3cc(C)nc4ccccc34)no2)c1`, 4. `O=C(CSc1nnc(-c2ccc(Cl)cc2Cl)o1)c1ccc2c(c1)OCCO2`: the “survival and reproduction score” value is 4. With `O=C(Nc1ccccc1-c1nc(-c2ccncc2)no1)c1cccc(Cl)c1` the figure was 4; with `Cc1ccc(-c2nc(-c3ccccc3Br)no2)cc1`, 4; with `CCCc1ccc(-c2nc(-c3ccc(F)cc3)no2)cc1`, 1.5. With `Clc1ccc(-c2noc(-c3cccnc3)n2)cc1` the figure was 0 (active); with `O=C(Nc1ccccc1-c1nc(-c2ccncc2)no1)c1ccccc1Cl`, 4; with `CC(C)Oc1cccc(-c2nc(-c3ccccn3)no2)c1`, 4. With `COc1ccc(-c2noc(COc3ccc(Cl)cc3C)n2)cc1` the figure was 4; with `COC(=O)CSc1nnc(-c2ccc(C(C)(C)C)cc2)o1`, 3.5; with `COc1cccc(-c2noc(-c3c(F)cccc3F)n2)c1`, 4. As to `Fc1ccc(-c2nc(-c3ccc(Cl)cc3)no2)cc1`, the “survival and reproduction score” value was 4.

Take `c1csc(-c2nnc(-c3cccs3)o2)c1`: the “survival and reproduction score” value is 2. In the case of `C(=C\c1ccccc1)/CSc1nnc(-c2ccncc2)o1` it was 4; in that of `CC(=O)Nc1ccc(C(=O)CSc2nnc(-c3cccc(Br)c3)o2)cc1`, 4; in that of `COc1ccc(-c2noc(COc3ccccc3Cl)n2)cc1`, 4.

Turning to `O=C(c1ccccc1-c1nc(-c2ccc(Cl)cc2)no1)N1CCCCC1`, the “survival and reproduction score” value is 4. With `O=C(NCCc1ccccc1)c1ccccc1-c1nc(-c2ccccc2Cl)no1` the figure was 4; with `O=C(CSc1nnc(-c2ccccc2)o1)Nc1cccc(Cl)c1`, 4. In the case of `COc1ccccc1-c1nnc(SCC(=O)OCc2ccccc2)o1` it was 4.

Regarding `Cc1cc(OCc2nc(-c3ccccn3)no2)cc(C)c1Cl`, the “survival and reproduction score” value is 4.

For `Clc1ccc(-c2nc(-c3ccncc3)no2)cc1`, the “survival and reproduction score” value is 0.5 (active). As for `Cc1cccc(-c2noc(-c3cccc(Cl)c3)n2)c1`, the “survival and reproduction score” value is 4.

As for `CCCc1ccc(-c2nc(-c3cccnc3)no2)cc1`, the “survival and reproduction score” value was 0 (active).

Regarding `COc1ccc(-c2nnc(SCC(=O)c3ccc(C)o3)o2)cc1`, the “survival and reproduction score” value was 2. In the case of `COc1ccc(-c2noc(COc3ccc(Br)c(C)c3)n2)cc1`, the “survival and reproduction score” value is 4. For the molecule `c1ccc2c(-c3nc(-c4ccncc4)no3)cccc2c1`, the “survival and reproduction score” value is 4.

As to `COc1ccc(-c2nnc(SCc3ccccc3C)o2)cc1`, the “survival and reproduction score” value was 4.

Regarding `Cc1cccc(-c2noc(COc3ccc(C)c(C)c3)n2)c1`, the “survival and reproduction score” value is 4.

Consider `Cc1ccccc1-c1nnc(SCc2ccccc2Cl)o1`, for which the “survival and reproduction score” value was 4. With `Cc1ccc(NC(=O)CSc2nnc(-c3ccccc3)o2)c(C)c1` the figure was 4.
